Source: the supplement of paper PMC11732987, “Enantioselective OTUD7B fragment discovery through chemoproteomics screening and high-throughput optimisation” (Communications Chemistry, 2025)

What was measured:
Experiment in all cases: log2 ratio of Biotin-Ahx-Ub-VS probe labelling (fragment/DMSO); higher = less target engagement (more negative = stronger competition), active = hit call of the paper (q ≤ 0.05, log2 ratio ≤ -1)
Settings in all cases: compound concentration: 200 uM; treatment time: 3 h
ALG13 = target: T1, ALG13 (UniProt Q9NP73)
T1 sequence (whole entry): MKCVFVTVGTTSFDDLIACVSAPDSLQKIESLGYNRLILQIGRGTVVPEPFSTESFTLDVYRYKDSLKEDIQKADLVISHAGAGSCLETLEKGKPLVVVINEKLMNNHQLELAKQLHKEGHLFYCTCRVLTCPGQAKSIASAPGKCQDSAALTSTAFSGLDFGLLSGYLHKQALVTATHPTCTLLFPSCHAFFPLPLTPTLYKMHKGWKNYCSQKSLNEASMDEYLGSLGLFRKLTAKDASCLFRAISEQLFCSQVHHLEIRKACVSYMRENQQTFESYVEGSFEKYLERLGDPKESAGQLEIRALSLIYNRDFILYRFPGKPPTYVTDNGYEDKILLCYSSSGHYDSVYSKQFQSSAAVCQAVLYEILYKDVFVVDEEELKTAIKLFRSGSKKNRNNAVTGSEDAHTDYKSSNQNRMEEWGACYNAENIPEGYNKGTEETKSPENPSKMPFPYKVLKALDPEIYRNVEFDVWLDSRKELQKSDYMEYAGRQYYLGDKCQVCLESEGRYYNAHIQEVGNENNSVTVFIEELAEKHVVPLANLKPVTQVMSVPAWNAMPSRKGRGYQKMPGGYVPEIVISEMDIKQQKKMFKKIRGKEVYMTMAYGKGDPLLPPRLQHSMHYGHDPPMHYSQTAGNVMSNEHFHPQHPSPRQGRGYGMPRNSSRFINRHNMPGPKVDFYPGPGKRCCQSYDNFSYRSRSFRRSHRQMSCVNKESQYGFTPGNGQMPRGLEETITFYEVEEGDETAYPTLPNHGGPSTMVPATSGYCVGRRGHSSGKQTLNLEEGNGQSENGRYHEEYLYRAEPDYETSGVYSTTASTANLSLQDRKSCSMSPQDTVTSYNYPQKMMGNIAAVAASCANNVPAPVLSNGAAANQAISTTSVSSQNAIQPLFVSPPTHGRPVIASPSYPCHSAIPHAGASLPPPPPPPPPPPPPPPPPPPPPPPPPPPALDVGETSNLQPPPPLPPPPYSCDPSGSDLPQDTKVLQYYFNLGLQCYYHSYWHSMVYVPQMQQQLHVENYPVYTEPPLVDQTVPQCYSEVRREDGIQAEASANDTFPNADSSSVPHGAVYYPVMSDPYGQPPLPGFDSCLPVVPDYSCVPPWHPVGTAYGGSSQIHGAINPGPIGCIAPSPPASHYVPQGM
In short: (§1)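 Fragment (200 µM) or vehicle was incubated for 3 h with triplicate HEK293T lysate samples of 495 µg, which were then treated with Biotin-Ahx-Ub-VS at 0.5 µM final for 1 h. Labelled DUBs were enriched on NeutrAvidin, digested with LysC and trypsin, and analysed by diaPASEF LC-MS/MS. Values are average log2 fragment/vehicle ratios from an unpaired t-test on global-median-normalised Spectronaut label-free quantities, using proteins with ≥2 unique peptides.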

ATXN3 = ATXN3 (UniProt P54252)
In short: as §1

BAP1 = target: T2, BAP1 (UniProt Q92560)
T2 sequence (whole entry): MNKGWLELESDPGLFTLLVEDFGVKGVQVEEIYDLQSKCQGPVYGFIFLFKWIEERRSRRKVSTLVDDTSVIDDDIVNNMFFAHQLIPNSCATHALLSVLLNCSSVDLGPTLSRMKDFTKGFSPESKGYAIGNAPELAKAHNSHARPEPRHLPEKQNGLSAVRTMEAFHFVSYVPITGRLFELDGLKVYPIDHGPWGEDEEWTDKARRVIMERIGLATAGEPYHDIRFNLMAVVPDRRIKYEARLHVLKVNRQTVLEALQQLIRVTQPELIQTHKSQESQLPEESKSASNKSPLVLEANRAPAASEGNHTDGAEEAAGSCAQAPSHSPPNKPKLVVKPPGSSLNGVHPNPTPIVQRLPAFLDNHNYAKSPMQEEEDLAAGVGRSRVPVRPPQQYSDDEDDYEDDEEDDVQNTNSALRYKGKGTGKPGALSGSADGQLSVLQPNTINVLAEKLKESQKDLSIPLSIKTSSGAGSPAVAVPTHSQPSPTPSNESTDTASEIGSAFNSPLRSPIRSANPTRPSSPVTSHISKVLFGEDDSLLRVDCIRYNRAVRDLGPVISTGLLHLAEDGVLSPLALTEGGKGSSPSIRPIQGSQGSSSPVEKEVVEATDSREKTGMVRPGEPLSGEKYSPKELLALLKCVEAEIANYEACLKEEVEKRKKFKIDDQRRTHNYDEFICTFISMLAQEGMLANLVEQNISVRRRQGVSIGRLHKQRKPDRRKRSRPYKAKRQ
In short: as §1

EIF3F = EIF3F (UniProt O00303)
In short: as §1

EIF3H = EIF3H (UniProt O15372)
In short: as §1

FAM105A = target: T3, FAM105A (UniProt Q9NUU6)
T3 sequence (whole entry): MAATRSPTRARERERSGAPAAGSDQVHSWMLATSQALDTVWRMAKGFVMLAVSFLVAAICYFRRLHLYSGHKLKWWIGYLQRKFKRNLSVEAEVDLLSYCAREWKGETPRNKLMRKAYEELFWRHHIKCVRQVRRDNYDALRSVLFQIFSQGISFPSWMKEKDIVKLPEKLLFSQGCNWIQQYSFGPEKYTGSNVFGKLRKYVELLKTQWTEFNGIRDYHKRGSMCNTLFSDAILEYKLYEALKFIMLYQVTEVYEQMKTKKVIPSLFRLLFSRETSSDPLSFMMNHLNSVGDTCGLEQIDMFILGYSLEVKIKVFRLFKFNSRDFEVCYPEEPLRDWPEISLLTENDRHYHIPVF
In short: as §1

OTUB1 = OTUB1 (UniProt Q96FW1)
In short: as §1

OTUD4 = target: T4, OTUD4 (UniProt Q01804)
T4 sequence (whole entry): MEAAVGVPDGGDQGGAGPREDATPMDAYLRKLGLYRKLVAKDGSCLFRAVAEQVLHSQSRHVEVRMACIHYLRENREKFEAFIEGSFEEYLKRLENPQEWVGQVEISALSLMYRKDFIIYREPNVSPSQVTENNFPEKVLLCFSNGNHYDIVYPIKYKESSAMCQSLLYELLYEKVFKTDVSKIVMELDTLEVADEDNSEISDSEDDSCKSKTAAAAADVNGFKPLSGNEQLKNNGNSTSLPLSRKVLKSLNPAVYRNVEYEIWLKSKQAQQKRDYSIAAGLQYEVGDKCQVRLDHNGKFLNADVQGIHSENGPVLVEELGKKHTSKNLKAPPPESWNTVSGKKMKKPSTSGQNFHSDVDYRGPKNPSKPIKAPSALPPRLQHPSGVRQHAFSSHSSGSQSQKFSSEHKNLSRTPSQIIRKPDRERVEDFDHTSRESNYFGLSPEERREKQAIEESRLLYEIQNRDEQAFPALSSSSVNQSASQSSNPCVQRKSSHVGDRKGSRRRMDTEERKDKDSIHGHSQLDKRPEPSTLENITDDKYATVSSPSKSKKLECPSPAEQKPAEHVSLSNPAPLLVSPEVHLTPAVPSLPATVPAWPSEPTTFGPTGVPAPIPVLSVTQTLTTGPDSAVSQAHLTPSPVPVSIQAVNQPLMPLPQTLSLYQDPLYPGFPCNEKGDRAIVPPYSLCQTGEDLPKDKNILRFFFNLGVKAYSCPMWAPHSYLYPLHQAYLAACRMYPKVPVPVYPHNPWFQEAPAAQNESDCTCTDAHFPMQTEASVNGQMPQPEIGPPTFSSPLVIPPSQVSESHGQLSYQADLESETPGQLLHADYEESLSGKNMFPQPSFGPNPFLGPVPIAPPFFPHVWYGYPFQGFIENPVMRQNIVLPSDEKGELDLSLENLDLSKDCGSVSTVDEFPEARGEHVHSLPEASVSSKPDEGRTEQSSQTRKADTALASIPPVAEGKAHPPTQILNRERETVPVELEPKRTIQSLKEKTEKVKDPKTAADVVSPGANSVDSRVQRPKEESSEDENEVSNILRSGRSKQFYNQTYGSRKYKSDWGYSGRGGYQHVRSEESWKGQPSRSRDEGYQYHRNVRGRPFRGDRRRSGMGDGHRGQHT
In short: as §1

OTUD5 = target: T5, OTUD5 (UniProt Q96G74)
T5 sequence (whole entry): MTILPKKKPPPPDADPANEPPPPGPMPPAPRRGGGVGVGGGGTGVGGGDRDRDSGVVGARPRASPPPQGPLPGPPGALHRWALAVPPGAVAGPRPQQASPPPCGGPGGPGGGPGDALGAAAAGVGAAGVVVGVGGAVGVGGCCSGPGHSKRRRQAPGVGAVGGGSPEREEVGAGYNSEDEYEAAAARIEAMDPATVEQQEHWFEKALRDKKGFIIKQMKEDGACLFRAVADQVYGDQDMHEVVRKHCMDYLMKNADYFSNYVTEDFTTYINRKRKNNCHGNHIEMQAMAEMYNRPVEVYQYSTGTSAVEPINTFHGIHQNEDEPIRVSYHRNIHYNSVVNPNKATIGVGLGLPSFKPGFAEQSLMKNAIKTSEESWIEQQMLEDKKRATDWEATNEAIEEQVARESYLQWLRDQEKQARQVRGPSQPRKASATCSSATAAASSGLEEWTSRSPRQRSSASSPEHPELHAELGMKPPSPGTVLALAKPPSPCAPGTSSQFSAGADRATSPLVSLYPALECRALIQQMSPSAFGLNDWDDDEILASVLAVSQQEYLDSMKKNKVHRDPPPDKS
In short: as §1

Measured: log2 ratio of Biotin-Ahx-Ub-VS probe labelling

OTUB1, sequence (Q96FW1 whole entry): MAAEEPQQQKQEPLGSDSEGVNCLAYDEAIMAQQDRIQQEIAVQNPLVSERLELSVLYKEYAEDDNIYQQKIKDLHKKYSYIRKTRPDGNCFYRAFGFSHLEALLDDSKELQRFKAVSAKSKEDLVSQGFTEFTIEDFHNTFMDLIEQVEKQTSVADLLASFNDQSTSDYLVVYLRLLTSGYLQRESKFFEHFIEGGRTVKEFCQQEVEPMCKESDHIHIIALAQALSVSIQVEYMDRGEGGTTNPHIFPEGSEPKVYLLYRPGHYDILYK
EIF3F, sequence (O00303 whole entry): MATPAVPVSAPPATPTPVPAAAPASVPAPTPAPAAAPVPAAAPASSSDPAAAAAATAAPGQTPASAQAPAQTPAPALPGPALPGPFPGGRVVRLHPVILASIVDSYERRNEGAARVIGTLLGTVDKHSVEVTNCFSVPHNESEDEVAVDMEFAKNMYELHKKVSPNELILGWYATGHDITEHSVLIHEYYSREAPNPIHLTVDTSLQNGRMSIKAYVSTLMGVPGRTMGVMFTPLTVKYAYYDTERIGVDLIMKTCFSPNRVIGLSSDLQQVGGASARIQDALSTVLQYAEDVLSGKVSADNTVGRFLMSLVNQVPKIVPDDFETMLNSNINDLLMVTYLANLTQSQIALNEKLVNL
EIF3H, sequence (O15372 whole entry): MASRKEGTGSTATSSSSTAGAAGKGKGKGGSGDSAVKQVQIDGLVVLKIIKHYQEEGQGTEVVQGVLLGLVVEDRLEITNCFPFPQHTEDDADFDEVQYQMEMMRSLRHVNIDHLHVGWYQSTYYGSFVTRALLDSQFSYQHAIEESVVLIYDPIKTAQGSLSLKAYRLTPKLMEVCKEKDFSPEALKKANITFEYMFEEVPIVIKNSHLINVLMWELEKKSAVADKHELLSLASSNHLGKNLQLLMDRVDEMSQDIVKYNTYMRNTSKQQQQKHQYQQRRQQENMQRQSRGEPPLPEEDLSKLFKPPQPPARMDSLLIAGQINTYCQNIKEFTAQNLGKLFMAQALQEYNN
ATXN3, sequence (P54252 whole entry): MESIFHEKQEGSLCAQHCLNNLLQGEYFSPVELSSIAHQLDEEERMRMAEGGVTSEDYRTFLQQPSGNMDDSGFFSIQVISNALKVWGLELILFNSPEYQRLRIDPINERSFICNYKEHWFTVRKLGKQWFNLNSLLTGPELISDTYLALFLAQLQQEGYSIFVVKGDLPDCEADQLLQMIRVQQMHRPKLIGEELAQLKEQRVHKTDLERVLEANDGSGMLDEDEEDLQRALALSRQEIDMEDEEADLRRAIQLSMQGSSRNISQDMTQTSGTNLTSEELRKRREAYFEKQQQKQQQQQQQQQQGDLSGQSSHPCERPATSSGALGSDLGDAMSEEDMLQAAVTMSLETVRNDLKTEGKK

O=C(CCl)Nc1cc2c(cc1Cl)OCCO2
inactive: ALG13 -0.314 | ATXN3 0.00781 | EIF3F -0.138 | EIF3H 0.0273 | FAM105A 0.123 | OTUB1 0.157 | OTUD4 -0.327 | OTUD5 -0.173
active: BAP1 -3.65
